# Results taken from PubChem BioAssay AID1159580 (chemical genetic matrix, 2015).
# The whole screen tested about 5,500 compounds, of which about 2,000 (36%) were called active. Not shown: some 18% with an inconclusive outcome. The list shows a part of the results. Values without a mark were called inactive. No stated cut-off is given here; in the data, active means normalized growth mostly below about 0.91 (no sharp cut-off); inconclusive means no clear call, values can overlap the other calls; inactive means mostly above about 0.92.
# Assay: chemical genetic growth profiling, strain panel (AID 1159580);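 further: tested at 20 µM; growth read once vehicle control cultures reached saturation at 30 °C; 1 = growth at the plate median or of vehicle wells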
# Conditions: growth OD
smiles,measurement,setting,value
C#C[C@]1(O)CCC2C3CCC4=C(CCC(=O)C4)C3CC[C@@]21C (some centres undefined),normalized growth,"S. cerevisiae deletion strains, locus YJR075W, strain HOC1, stronger effect = lower value",1.02
same,normalized growth,"S. cerevisiae deletion strains, locus YKL009W, strain mrt4, stronger effect = lower value",0.974
same,normalized growth,"S. cerevisiae deletion strains, locus YKL068W, stronger effect = lower value",1.01
same,normalized growth,"S. cerevisiae deletion strains, locus YKL085W, strain MDH1 (second series), stronger effect = lower value",1.01
same,normalized growth,"S. cerevisiae deletion strains, locus YKL085W, strain MDH1, stronger effect = lower value",1.01
same,normalized growth,"S. cerevisiae deletion strains, locus YKL160W, strain elf1, stronger effect = lower value",0.998
same,normalized growth,"S. cerevisiae deletion strains, locus YKL190W, strain CNB1, stronger effect = lower value",1.04
same,normalized growth,"S. cerevisiae deletion strains, locus YKR001C, strain vps1, stronger effect = lower value",1.01
same,normalized growth,"S. cerevisiae deletion strains, locus YKR026C, strain gcn3, stronger effect = lower value",0.986
same,normalized growth,"S. cerevisiae deletion strains, locus YKR091W, strain srl3, stronger effect = lower value",0.982
same,normalized growth,"S. cerevisiae deletion strains, locus YLL001W, strain dnm1, stronger effect = lower value",1
same,normalized growth,"S. cerevisiae deletion strains, locus YLL026W, stronger effect = lower value",0.994
same,normalized growth,"S. cerevisiae deletion strains, locus YLL041C, strain sdh2, stronger effect = lower value",0.977
same,normalized growth,"S. cerevisiae deletion strains, locus YLR027C, strain aat2, stronger effect = lower value",0.983
same,normalized growth,"S. cerevisiae deletion strains, locus YLR039C, strain RIC1, stronger effect = lower value",0.911
same,normalized growth,"S. cerevisiae deletion strains, locus YLR058C, strain SHM2, stronger effect = lower value",1.01
same,normalized growth,"S. cerevisiae deletion strains, locus YLR102C, strain apc9, stronger effect = lower value",1.01
same,normalized growth,"S. cerevisiae deletion strains, locus YLR113W, strain HOG1, stronger effect = lower value",0.852
same,normalized growth,"S. cerevisiae deletion strains, locus YLR221C, strain rsa3, stronger effect = lower value",0.96
same,normalized growth,"S. cerevisiae deletion strains, locus YLR258W, strain gsy2, stronger effect = lower value",0.973
same,normalized growth,"S. cerevisiae deletion strains, locus YLR262C, strain YPT6 (second series), stronger effect = lower value",0.825 (active)
same,normalized growth,"S. cerevisiae deletion strains, locus YLR262C, strain YPT6, stronger effect = lower value",0.868
same,normalized growth,"S. cerevisiae deletion strains, locus YLR268W, strain sec22, stronger effect = lower value",0.959
same,normalized growth,"S. cerevisiae deletion strains, locus YLR320W, strain mms22, stronger effect = lower value",0.963
same,normalized growth,"S. cerevisiae deletion strains, locus YLR330W, strain CHS5, stronger effect = lower value",1.02
same,normalized growth,"S. cerevisiae deletion strains, locus YLR342W, strain FKS1 (second series), stronger effect = lower value",0.953
same,normalized growth,"S. cerevisiae deletion strains, locus YLR342W, strain FKS1, stronger effect = lower value",0.968
same,normalized growth,"S. cerevisiae deletion strains, locus YLR357W, strain rsc2, stronger effect = lower value",1.03
same,normalized growth,"S. cerevisiae deletion strains, locus YLR370C, strain arc18, stronger effect = lower value",0.97
same,normalized growth,"S. cerevisiae deletion strains, locus YLR371W, strain rom2, stronger effect = lower value",1
same,normalized growth,"S. cerevisiae deletion strains, locus YLR384C, strain iki3, stronger effect = lower value",0.974
same,normalized growth,"S. cerevisiae deletion strains, locus YLR418C, strain cdc73, stronger effect = lower value",0.961
same,normalized growth,"S. cerevisiae deletion strains, locus YML016C, strain PPZ1, stronger effect = lower value",1.01
same,normalized growth,"S. cerevisiae deletion strains, locus YML032C, strain rad52, stronger effect = lower value",0.975
same,normalized growth,"S. cerevisiae deletion strains, locus YML120C, strain ndi1, stronger effect = lower value",0.97
same,normalized growth,"S. cerevisiae deletion strains, locus YML124C, strain tub3, stronger effect = lower value",1.01
same,normalized growth,"S. cerevisiae deletion strains, locus YMR058W, strain fet3, stronger effect = lower value",0.963
same,normalized growth,"S. cerevisiae deletion strains, locus YMR078C, strain ctf18, stronger effect = lower value",1
same,normalized growth,"S. cerevisiae deletion strains, locus YMR125W, strain sto1, stronger effect = lower value",1.01
same,normalized growth,"S. cerevisiae deletion strains, locus YMR129W, stronger effect = lower value",0.972
same,normalized growth,"S. cerevisiae deletion strains, locus YMR205C, strain PFK2, stronger effect = lower value",0.978
same,normalized growth,"S. cerevisiae deletion strains, locus YMR223W, strain ubp8, stronger effect = lower value",1.01
same,normalized growth,"S. cerevisiae deletion strains, locus YMR231W, strain pep5, stronger effect = lower value",0.981
same,normalized growth,"S. cerevisiae deletion strains, locus YMR307W, strain GAS1, stronger effect = lower value",0.989
same,normalized growth,"S. cerevisiae deletion strains, locus YNL067W, strain RPL9B, stronger effect = lower value",1.02
same,normalized growth,"S. cerevisiae deletion strains, locus YNL071W, strain lat1, stronger effect = lower value",0.963
same,normalized growth,"S. cerevisiae deletion strains, locus YNL128W, strain TEP1, stronger effect = lower value",1.03
same,normalized growth,"S. cerevisiae deletion strains, locus YNL153C, strain GIM3, stronger effect = lower value",1.03
same,normalized growth,"S. cerevisiae deletion strains, locus YNL183C, strain NPR1, stronger effect = lower value",0.919
same,normalized growth,"S. cerevisiae deletion strains, locus YNL209W, strain ssb2, stronger effect = lower value",0.989
same,normalized growth,"S. cerevisiae deletion strains, locus YNL233W, strain BNI4, stronger effect = lower value",0.998
same,normalized growth,"S. cerevisiae deletion strains, locus YNL248C, strain rpa49, stronger effect = lower value",0.96
same,normalized growth,"S. cerevisiae deletion strains, locus YNL250W, strain rad50, stronger effect = lower value",0.992
same,normalized growth,"S. cerevisiae deletion strains, locus YNL271C, strain bni1, stronger effect = lower value",0.991
same,normalized growth,"S. cerevisiae deletion strains, locus YNL298W, strain CLA4, stronger effect = lower value",0.986
same,normalized growth,"S. cerevisiae deletion strains, locus YNL307C, strain MCK1, stronger effect = lower value",0.99
same,normalized growth,"S. cerevisiae deletion strains, locus YNL322C, strain KRE1 (second series), stronger effect = lower value",0.97
same,normalized growth,"S. cerevisiae deletion strains, locus YNR049C, strain mso1, stronger effect = lower value",0.982
same,normalized growth,"S. cerevisiae deletion strains, locus YNR052C, strain pop2, stronger effect = lower value",0.992
same,normalized growth,"S. cerevisiae deletion strains, locus YOL006C, strain TOP1, stronger effect = lower value",0.931
same,normalized growth,"S. cerevisiae deletion strains, locus YOL012C, strain htz1",1.9
same,normalized growth,"S. cerevisiae deletion strains, locus YOL147C, strain pex11, stronger effect = lower value",1.01
same,normalized growth,"S. cerevisiae deletion strains, locus YOR001W, strain rrp6, stronger effect = lower value",0.936
same,normalized growth,"S. cerevisiae deletion strains, locus YOR061W, strain CKA2, stronger effect = lower value",1
same,normalized growth,"S. cerevisiae deletion strains, locus YOR069W, strain VPS5, stronger effect = lower value",1.02
same,normalized growth,"S. cerevisiae deletion strains, locus YOR070C, strain gyp1, stronger effect = lower value",1
same,normalized growth,"S. cerevisiae deletion strains, locus YOR080W, strain dia2, stronger effect = lower value",0.999
same,normalized growth,"S. cerevisiae deletion strains, locus YOR083W, strain WHI5, stronger effect = lower value",0.985
same,normalized growth,"S. cerevisiae deletion strains, locus YOR106W, strain vam3, stronger effect = lower value",0.991
same,normalized growth,"S. cerevisiae deletion strains, locus YOR136W, strain idh2, stronger effect = lower value",1
same,normalized growth,"S. cerevisiae deletion strains, locus YOR144C, strain elg1, stronger effect = lower value",1
same,normalized growth,"S. cerevisiae deletion strains, locus YOR184W, strain ser1, stronger effect = lower value",0.898
same,normalized growth,"S. cerevisiae deletion strains, locus YOR231W, strain MKK1, stronger effect = lower value",0.919
same,normalized growth,"S. cerevisiae deletion strains, locus YOR265W, strain rbl2, stronger effect = lower value",0.987
same,normalized growth,"S. cerevisiae deletion strains, locus YOR270C, strain vph1, stronger effect = lower value",0.955
same,normalized growth,"S. cerevisiae deletion strains, locus YOR290C, strain snf2, stronger effect = lower value",0.932
same,normalized growth,"S. cerevisiae deletion strains, locus YOR316C, strain cot1, stronger effect = lower value",1
same,normalized growth,"S. cerevisiae deletion strains, locus YPL051W, strain arl3, stronger effect = lower value",0.983
same,normalized growth,"S. cerevisiae deletion strains, locus YPL078C, strain atp4, stronger effect = lower value",0.93
same,normalized growth,"S. cerevisiae deletion strains, locus YPL106C, strain sse1, stronger effect = lower value",1.03
same,normalized growth,"S. cerevisiae deletion strains, locus YPL240C, strain hsp82, stronger effect = lower value",0.981
same,normalized growth,"S. cerevisiae deletion strains, locus YPL241C, strain CIN2, stronger effect = lower value",1.02
same,normalized growth,"S. cerevisiae deletion strains, locus YPL256C, strain CLN2, stronger effect = lower value",0.838
same,normalized growth,"S. cerevisiae deletion strains, locus YPR119W, strain clb2, stronger effect = lower value",1
same,normalized growth,"S. cerevisiae deletion strains, locus YPR141C, strain kar3, stronger effect = lower value",1.01
same,normalized growth,"S. cerevisiae deletion strains, locus YPR163C, strain tif3, stronger effect = lower value",1.02
same,normalized growth,"S. cerevisiae deletion strains, locus YPR167C, strain met16, stronger effect = lower value",1
same,normalized growth,"S. cerevisiae deletion strains, strain wtn01, stronger effect = lower value",0.996
same,normalized growth,"S. cerevisiae strains, strain wild type, stronger effect = lower value",1.03
